The results in this text go back to PMC3218832.

Holding throughout (experiment): protein binding microarray; high values mean tight binding
Holding throughout (conditions): dsDNA, one strand shown

Test [1] has as its target RELARELA (p65 homodimer) (Homo sapiens, UniProt Q04206 1-307).
Test [2] has as its target p50p50 homodimer (Homo sapiens, UniProt P19838 7-356).
Test [3] concerns the target T1, p52p52 homodimer (Homo sapiens, UniProt Q00653 4-332).
T1 sequence: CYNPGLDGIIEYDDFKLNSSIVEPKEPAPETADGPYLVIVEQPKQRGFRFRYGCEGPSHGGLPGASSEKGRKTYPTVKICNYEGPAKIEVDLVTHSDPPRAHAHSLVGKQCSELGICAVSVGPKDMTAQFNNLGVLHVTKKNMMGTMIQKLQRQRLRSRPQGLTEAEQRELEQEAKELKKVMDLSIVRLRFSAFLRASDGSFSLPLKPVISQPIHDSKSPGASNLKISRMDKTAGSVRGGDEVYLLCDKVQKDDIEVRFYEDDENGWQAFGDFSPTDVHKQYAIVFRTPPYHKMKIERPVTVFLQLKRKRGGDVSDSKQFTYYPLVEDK

Test [4] concerns the target RELA (p65) subunit of heterodimer;p50 subunit (Homo sapiens;Homo sapiens, UniProt Q04206;P19838 1-307;7-356).
Test [5] deals with RELA (p65) subunit of heterodimer;p52 subunit (Homo sapiens;Homo sapiens, UniProt Q04206;Q00653 1-307;4-332).
The target of test [6] is RELB subunit;p50 subunit (Homo sapiens;Homo sapiens, UniProt Q01201;P19838 120-401;7-356).
The target of test [7] is T2, RELB subunit;p52 subunit (Homo sapiens;Homo sapiens, UniProt Q01201;Q00653 120-401;4-332).
T2 sequence 1: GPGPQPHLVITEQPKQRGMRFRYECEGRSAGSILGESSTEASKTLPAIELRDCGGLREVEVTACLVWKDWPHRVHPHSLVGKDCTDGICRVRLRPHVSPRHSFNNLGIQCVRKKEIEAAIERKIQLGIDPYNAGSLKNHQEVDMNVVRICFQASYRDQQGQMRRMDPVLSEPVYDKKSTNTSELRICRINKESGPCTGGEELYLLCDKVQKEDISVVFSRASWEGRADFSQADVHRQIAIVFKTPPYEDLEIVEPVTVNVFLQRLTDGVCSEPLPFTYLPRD
T2 sequence 2: T1 sequence

Test [8] concerns the target C-Rel subunit;p50 subunit (Homo sapiens;Homo sapiens, UniProt Q04864;P19838 1-285;7-356).
For test [9], the target named is T3, C-Rel subunit;p52 subunit (Homo sapiens;Homo sapiens, UniProt Q04864;Q00653 1-285;4-332).
T3 sequence 1: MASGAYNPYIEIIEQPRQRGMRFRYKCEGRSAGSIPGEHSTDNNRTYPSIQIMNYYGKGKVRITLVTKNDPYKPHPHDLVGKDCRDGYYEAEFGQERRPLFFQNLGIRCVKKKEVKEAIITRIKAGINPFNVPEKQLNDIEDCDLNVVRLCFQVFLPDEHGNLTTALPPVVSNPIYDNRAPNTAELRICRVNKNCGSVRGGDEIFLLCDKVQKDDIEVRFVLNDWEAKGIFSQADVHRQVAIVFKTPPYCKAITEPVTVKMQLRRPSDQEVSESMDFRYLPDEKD
T3 sequence 2: T1 sequence

Sequence of RELARELA (p65 homodimer) (Q04206 1-307): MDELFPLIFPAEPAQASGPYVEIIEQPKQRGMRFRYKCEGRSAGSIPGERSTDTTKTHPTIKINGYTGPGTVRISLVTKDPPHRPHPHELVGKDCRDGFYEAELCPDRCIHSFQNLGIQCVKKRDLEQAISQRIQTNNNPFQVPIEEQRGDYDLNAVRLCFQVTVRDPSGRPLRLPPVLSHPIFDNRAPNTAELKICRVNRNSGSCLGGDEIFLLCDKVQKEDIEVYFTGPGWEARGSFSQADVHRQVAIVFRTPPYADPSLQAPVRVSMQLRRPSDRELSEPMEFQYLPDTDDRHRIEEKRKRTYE
Sequence of RELA (p65) subunit of heterodimer;p50 subunit (Q04206 1-307, chain 1 of 2): as the sequence (Q04206 1-307) above
Sequence of RELA (p65) subunit of heterodimer;p50 subunit (P19838 7-356, chain 2 of 2): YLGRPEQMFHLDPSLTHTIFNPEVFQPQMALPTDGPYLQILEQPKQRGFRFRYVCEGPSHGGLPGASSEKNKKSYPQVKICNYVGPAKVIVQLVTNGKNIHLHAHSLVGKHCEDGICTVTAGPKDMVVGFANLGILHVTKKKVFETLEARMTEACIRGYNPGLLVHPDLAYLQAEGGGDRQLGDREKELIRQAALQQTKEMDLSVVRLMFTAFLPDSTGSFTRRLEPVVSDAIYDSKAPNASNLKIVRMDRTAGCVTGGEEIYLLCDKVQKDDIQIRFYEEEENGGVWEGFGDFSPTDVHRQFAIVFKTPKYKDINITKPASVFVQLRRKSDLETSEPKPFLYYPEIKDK
Sequence of p50p50 homodimer (P19838 7-356): as the sequence (P19838 7-356, chain 2 of 2) above

As for CGGGGGTCCCT, the binding signal in [1] was found to be 0.00646 z-score; in [2], 1.14 z-score; in test [3], 0.985 z-score; in [4] it was 0.963 z-score; in test [5] it was 1.07 z-score; in test [6], 1.06 z-score. Also, the binding signal in [7] was 1.23 z-score; in test [8], 0.761 z-score; in test [9] it was 0.926 z-score.
As for CGGGGGGTCCC, the binding signal in [1] is 0.448 z-score; in test [2], 0.975 z-score; in test [3] it was 2.05 z-score; in test [4], 1.38 z-score; in test [5] it was 1.59 z-score; in test [6], 1.28 z-score. Moreover, the binding signal was determined as 1.67 z-score in test [7], 1.04 z-score in test [8] and 1.59 z-score in test [9].
Consider AGGAATATCCC, for which the binding signal is 1.97 z-score in test [1]; 0.155 z-score in [2]; 0.511 z-score in test [3]; 0.866 z-score in test [4]; 0.83 z-score in [5]; 0.0984 z-score in test [6]. Besides, the binding signal in [7] worked out at 0.231 z-score; in test [8] it was 0.402 z-score; in [9] it was 0.834 z-score.
For AAAAAGCCCCC, the binding signal in test [1] is 1.22 z-score; in test [2] it was 1.3 z-score; in test [3] it was 2.26 z-score; in test [4], 1.98 z-score; in test [5], 2.06 z-score; in [6] it was 2.17 z-score. The binding signal amounted to 2.06 z-score in test [7], 1.43 z-score in test [8] and 2.22 z-score in test [9].
Turning to GAATTGTTCCT, the binding signal in test [1] was 0.0616 z-score; in test [2] it was -1.38 z-score; in test [3] it was -0.497 z-score; in [4] it was -0.672 z-score; in test [5], -0.721 z-score; in test [6], -1.09 z-score. Besides, the results for the binding signal in test [7], in [8] and in test [9] were -0.587 z-score, -0.937 z-score and -0.574 z-score, respectively.
For CGGGTATCCCC, the binding signal turned out to be 1.9 z-score in [1]; 0.854 z-score in [2]; 2.48 z-score in [3]; 1.84 z-score in test [4]; 2.01 z-score in [5]; 0.893 z-score in [6]. The results for the binding signal in test [7], in test [8] and in [9] were 1.59 z-score, 1.64 z-score and 2.53 z-score, respectively.
Regarding GAATAGCTCCC, the binding signal is -0.473 z-score in test [1]; -0.795 z-score in test [2]; -0.577 z-score in test [3]; -0.627 z-score in test [4]; -0.84 z-score in [5]; -0.753 z-score in [6]. For the same sequence, the results for the binding signal in [7], in test [8] and in test [9] were -0.873 z-score, -1.16 z-score and -0.82 z-score, respectively.
Regarding AGATGAACCCC, the binding signal in [1] was -0.232 z-score; in test [2] it was -0.284 z-score; in [3], -0.287 z-score; in test [4] it was -0.402 z-score; in [5], -0.342 z-score; in test [6], -0.255 z-score. Moreover, the results for the binding signal in test [7], in test [8] and in [9] were -0.0728 z-score, -0.464 z-score and -0.256 z-score, respectively.
With GAAGGAGTCCT, the binding signal was -0.288 z-score in test [1]; -1.55 z-score in [2]; -0.648 z-score in test [3]; -0.892 z-score in test [4]; -0.934 z-score in test [5]; -0.985 z-score in test [6]. In addition, the binding signal in test [7] was -0.808 z-score; in [8], -1.08 z-score; in test [9], -0.746 z-score.
Regarding GGAATCGTCCC, the binding signal in [1] is 0.862 z-score; in test [2], 0.42 z-score; in test [3] it was 0.582 z-score; in test [4] it was 0.504 z-score; in [5], 0.591 z-score; in test [6] it was 0.29 z-score. For the same sequence, the binding signal in test [7] was 0.267 z-score; in test [8], 0.649 z-score; in test [9] it was 0.392 z-score.
Regarding AGGAGCCTCCC, the binding signal in test [1] was -0.27 z-score; in test [2] it was -0.831 z-score; in test [3], -0.599 z-score; in [4] it was -0.748 z-score; in test [5], -0.852 z-score; in [6], -0.76 z-score. The binding signal was -0.789 z-score in [7], -0.995 z-score in test [8] and -0.719 z-score in [9].
In the case of AAGGGACCCCC, the binding signal is -0.529 z-score in [1]; 0.964 z-score in test [2]; 0.927 z-score in test [3]; 0.806 z-score in [4]; 0.93 z-score in test [5]; 0.75 z-score in test [6]. Further, the binding signal in [7] came to 0.929 z-score; in test [8], 0.681 z-score; in test [9] it was 0.75 z-score.
For the sequence GAGAGGTCCCT, the binding signal in test [1] worked out at 0.699 z-score; in [2], 0.517 z-score; in [3], 0.431 z-score; in test [4], 0.364 z-score; in test [5], 0.0823 z-score; in test [6] it was 0.659 z-score. Besides, the binding signal in test [7] stood at 0.436 z-score; in [8], 0.182 z-score; in test [9], 0.0392 z-score.
For the sequence CGAAACCCCCT, the binding signal in [1] was 0.503 z-score; in test [2], 1.69 z-score; in test [3], 2 z-score; in test [4], 2.24 z-score; in test [5] it was 2.14 z-score; in test [6] it was 2.22 z-score. The binding signal worked out at 2.21 z-score in test [7], 1.52 z-score in test [8] and 2.21 z-score in test [9].
In the case of AAAAATTCCCC, the binding signal turned out to be 3.28 z-score in test [1]; 1.42 z-score in test [2]; 2.98 z-score in test [3]; 2.27 z-score in test [4]; 2.54 z-score in test [5]; 2.96 z-score in [6]. Also, the results for the binding signal in test [7], in test [8] and in [9] were 2.46 z-score, 2.04 z-score and 2.78 z-score, respectively.
With CGGTGCTTCCC, the binding signal in test [1] came out at 0.809 z-score; in [2], 0.562 z-score; in [3] it was 2.72 z-score; in test [4] it was 1.22 z-score; in test [5], 1.98 z-score; in [6], 1.09 z-score. Moreover, the binding signal stood at 2.06 z-score in test [7], 0.924 z-score in [8] and 2.22 z-score in test [9].
For the sequence CGAATGATCCT, the binding signal in test [1] is -0.807 z-score; in test [2], -1.92 z-score; in test [3] it was -0.659 z-score; in [4], -0.966 z-score; in test [5] it was -0.935 z-score; in [6], -1.16 z-score. Further, the values for the binding signal in test [7], in [8] and in test [9] were -0.928 z-score, -1.72 z-score and -0.968 z-score, respectively.
Take GAGTGACTCCC: the binding signal in [1] is -0.623 z-score; in [2], -0.849 z-score; in test [3] it was -0.413 z-score; in test [4], -0.796 z-score; in [5], -0.812 z-score; in [6], -0.601 z-score. Also, the binding signal was -0.827 z-score in test [7], -0.837 z-score in test [8] and -0.832 z-score in test [9].
GAATAGACCCT: the binding signal in test [1] was -0.683 z-score; in [2], -0.579 z-score; in [3], -0.346 z-score; in test [4] it was -0.545 z-score; in test [5], -0.606 z-score; in test [6] it was -0.679 z-score. Moreover, the binding signal in [7] is -0.749 z-score; in test [8] it was -1.19 z-score; in test [9], -0.574 z-score.
As to AAAGTCATCCC, the binding signal in test [1] is -0.416 z-score; in [2], -0.925 z-score; in test [3], -0.412 z-score; in test [4], -1.01 z-score; in test [5], -0.716 z-score; in test [6], -0.587 z-score. The binding signal in test [7] was -0.628 z-score; in [8] it was -0.836 z-score; in test [9], -0.699 z-score.
On to GGATGATTCCT, for which the binding signal in [1] was 0.0919 z-score; in [2], -1.32 z-score; in test [3], -0.648 z-score; in [4], -0.708 z-score; in [5], -0.749 z-score; in [6], -0.941 z-score. For the same sequence, the results for the binding signal in test [7], in test [8] and in test [9] were -0.913 z-score, -0.706 z-score and -0.54 z-score, respectively.
